Reference: PubChem BioAssay AID1159580 (chemical genetic matrix, 2015)
Screen size: about 5,500 compounds; about 2,000 (36%) were called active. Roughly 18% stayed inconclusive and do not appear here. Rule as the data show it: active = normalized growth mostly below about 0.91 (no sharp cut-off); inconclusive = no clear call, values can overlap the other calls; inactive = mostly above about 0.92. The list shows a part of the results.

Assay: chemical genetic growth profiling, strain panel (AID 1159580);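 also: tested at 20 µM; growth read once vehicle control cultures reached saturation at 30 °C; 1 = growth at the plate median or of vehicle wells; lower values mean less growth of the strain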
Conditions: S. cerevisiae deletion strains, growth OD

Measured: normalized growth

Clc1cccc(Cl)c1C1CC(c2ccccc2)=Nc2ccccc2S1 (stereo unspecified)
inactive: locus YAR019C, strain CDC15, hits give low values 0.986 | locus YBL105C, strain PKC1, hits give low values 0.986 | locus YBR135W, strain CKS1, hits give low values 0.993 | locus YBR136W, strain MEC1, hits give low values 0.962 | locus YBR160W, strain CDC28, hits give low values 0.988 | locus YDL017W, strain CDC7, hits give low values 0.98 | locus YDL028C, strain MPS1, hits give low values 0.99 | locus YDL101C, strain DUN1, hits give low values 0.984 | locus YDL108W, strain KIN28, hits give low values 0.989 | locus YDL132W, strain cdc53, hits give low values 0.994 | locus YDL214C, strain PRR2, hits give low values 0.978 | locus YDR052C, strain DBF4, hits give low values 0.982 | locus YDR054C, strain cdc34, hits give low values 0.978 | locus YDR226W, strain ADK1, hits give low values 0.982 | locus YDR477W, strain SNF1, hits give low values 0.979 | locus YER123W, strain YCK3, hits give low values 0.981 | locus YER133W, strain GLC7, hits give low values 0.981 | locus YFL009W, strain cdc4, hits give low values 0.989 | locus YFL029C, strain CAK1, hits give low values 0.98 | locus YFR003C, strain YPI1, hits give low values 0.989 | locus YFR019W, strain FAB1, hits give low values 0.986 | locus YFR028C, strain CDC14, hits give low values 0.985 | locus YGR040W, strain KSS1, hits give low values 0.967 | locus YGR052W, strain FMP48, hits give low values 1.07 | locus YGR092W, strain DBF2, hits give low values 0.989 | locus YHR030C, strain SLT2, hits give low values 0.987 | locus YHR079C, strain IRE1, hits give low values 0.992 | locus YHR082C, strain KSP1, hits give low values 1.02 | locus YHR205W, strain SCH9, hits give low values 0.936 | locus YIL147C, strain SLN1, hits give low values 0.981 | locus YJL095W, strain BCK1, hits give low values 1 | locus YJL128C, strain PBS2, hits give low values 0.958 | locus YJL157C, strain FAR1, hits give low values 0.988 | locus YJR016C, strain ILV3, hits give low values 0.992 | locus YJR066W, strain TOR1 (second series), hits give low values 0.95 | locus YJR066W, strain TOR1, hits give low values 0.991 | locus YKL048C, strain ELM1, hits give low values 0.982 | locus YKL067W, strain YNK1, hits give low values 0.974 | locus YKL101W, strain HSL1, hits give low values 0.966 | locus YKL193C, strain SDS22, hits give low values 0.991 | locus YKL203C, strain TOR2, hits give low values 1.02 | locus YLR113W, strain HOG1, hits give low values 0.93 | locus YLR133W, strain CKI1, hits give low values 0.977 | locus YLR403W, strain SFP1, hits give low values 0.973 | locus YML070W, strain DAK1, hits give low values 0.981 | locus YMR001C, strain CDC5, hits give low values 0.986 | locus YMR205C, strain PFK2 (second series), hits give low values 0.979 | locus YMR277W, strain FCP1, hits give low values 0.991 | locus YNL006W, strain LST8, hits give low values 0.995 | locus YNL020C, strain ARK1, hits give low values 0.985 | locus YNL161W, strain CBK1, hits give low values 0.981 | locus YNL183C, strain NPR1, hits give low values 0.997 | locus YNL207W, strain RIO2, hits give low values 0.985 | locus YNL222W, strain SSU72, hits give low values 0.995 | locus YNL307C, strain MCK1 (second series), hits give low values 0.999 | locus YOL078W, strain AVO1, hits give low values 0.99 | locus YOL136C, strain PFK27, hits give low values 0.973 | locus YOR061W, strain CKA2, hits give low values 0.978 | locus YOR119C, strain RIO1, hits give low values 0.997 | locus YOR231W, strain MKK1, hits give low values 0.988 | locus YOR329C, strain SCD5, hits give low values 0.978 | locus YPL031C, strain PHO85, hits give low values 0.982 | locus YPL153C, strain RAD53, hits give low values 0.982 | locus YPL204W, strain HRR25, hits give low values 0.99 | locus YPL209C, strain IPL1, hits give low values 0.988 | locus YPL256C, strain CLN2, hits give low values 0.947 | locus YPR025C, strain CCL1, hits give low values 0.987 | locus YPR106W, strain ISR1, hits give low values 0.981 | locus YPR111W, strain DBF20, hits give low values 0.983 | strain NNK1, hits give low values 0.99 | strain TSCII, hits give low values 0.986
